The source of these data is PubChem BioAssay (NCATS).

Records with an inconclusive call do not appear. Where a call stands in place of a potency, no number is given. Active and inactive are the calls of the source. Calls follow the shape of the dose curve; as a rule, active = well fitted cell-killing curve with a large enough effect; inconclusive = small, poorly fitted or top-dose-only effect; inactive = no such curve, though single readings can be large or run the other way.
Potency is read from the fitted curve at half-maximal effect.

The nature of this experiment: qHTS of pediatric cancer cell lines to identify multiple opportunities for drug repurposing: Primary screen for Rh41 cells (AID 1347108). Also: nearly all actives have a fitted effect of over 70% in size. The conditions noted are these: Rh41 rhabdomyosarcoma viability, CellTiter-Glo luminescence, 48 h; series mostly up to 46 µM. From the text:
Drug repurposing or repositioning has been offered as a strategy for drug development in oncology programs. This approach has special potential for childhood cancers and other rare or orphan diseases, where the expected return on new drug development has been a disincentive to pharmaceuticals. […] In this project we exploit the poly-pharmacology of drugs to discover new indications via phenotypic screening of a panel of 19 well-characterized cell lines derived from solid tumors seen in children and adolescents. The goal is to identify approved drugs with previously unrecognized anticancer properties that has the potential to reveal new mechanisms and biological processes involved in carcinogenesis or drug resistance. We employed a titration-based paradigm (quantitative high-throughput screening or qHTS), where all compounds were tested at multiple concentrations for their effect on cell viability. Concentration-response curves (CRCs) were derived directly from the primary screen, and both potency and efficacy values were used to identify compounds with robust bioactivity profiles. We screened the NIH Chemical Genomics Center (NCGC) Pharmaceutical Collection (NPC) and Mechanism Interrogation Plate (MIPE) small molecule collections of approved and investigational compounds against these cell lines; and measured metabolically active cells after 48 hours of compound treatment as a proxy for cell viability. […] Assay Submitter: Nathalia J. Martinez, National Center for Advancing Translational Sciences, National Institutes of Health, Rockville, MD, USA; email: natalia.martinez@nih.gov Shen, M et al. Quantitative high-throughput phenotypic screening of pediatric cancer cell lines identifies multiple opportunities for drug repurposing. Oncotarget 2017 Dec 19;9(4):4758-4772. PMID 29435139.
The cells were obtained from University of North Carolina (UNC), Pediatric Preclinical Testing Program (PPT), and Coriell Institute (CI). qHTS cell viability assay: Cells were assayed in growth media at a density of 500-1,000 cells/well. Five microliters of cells were dispensed into 1,536-well, white, solid-bottom, TC-treated plates (Greiner Bio One) using a multidrop dispenser and incubated at 37 degrees C, 5% CO2, under a humidified atmosphere for 5 hours. Twenty-three nanoliters of compounds and controls (neutral control DMSO or positive control bortezomib at final concentration of 2.3 µM) were subsequently transferred by Kalypsys pintool. For primary screens, the MIPE collection was tested at 11-point dilutions (final concentrations range from 0.78 nM to 46 µM) and the NPC collection at 8-point dilutions (final concentrations range from 0.59 nM to 46 µM). Compounds tested in follow-up screens were assayed at 11-point dilutions. Cells were incubated for 48 hours, followed by addition of 3 µL of CellTiter-Glo (Promega). After a 15 min incubation at room temperature, samples were analyzed for luminescence intensity using a ViewLux High-throughput CCD imager equipped with clear filters.
For `O=C1NC(=O)C(c2ccccc2)(c2ccccc2)N1`, the Potency entry is “inactive”.

As for `CC(C)C(C)C=CC(C)C1CCC2C3=CC=C4CC(O)CCC4(C)C3CCC21C` (stereo not given), the Potency result was “inactive”.

In the case of `NC1CCC(Nc2nc(Nc3ccc(C(=O)N4CCCCC4)cc3)c3ncn(-c4cccc(F)c4)c3n2)CC1` (stereo not given), the Potency result is “inactive”.

With `CN1[C@@H]2CCC[C@@H]1CC(NC(=O)c1nn(C)c3ccccc13)C2` (stereo not given in full), the Potency result was “inactive”.

`COc1ccc2c(Oc3ccc(NC(=O)c4c(C)n(CC(C)(C)O)n(-c5ccccc5)c4=O)nc3)ccnc2c1`: the Potency result was “inactive”.

Consider `Cc1nnc(C(C)C)n1C1C[C@H]2CC[C@@H](C1)N2CC[C@H](NC(=O)C1CCC(F)(F)CC1)c1ccccc1` (stereo not given in full), for which the Potency result was “inactive”.

On to `O=C(O)c1ccccc1C(=O)Nc1ccc(-c2ccccc2)cc1`, for which the Potency result is “inactive”.

For `O=C1NCC2(CCN(CCc3ccccc3)CC2)O1`, the Potency entry was “inactive”.

With `Cc1nc(N)sc1-c1ccnc(Nc2ccc(N3CCOCC3)cc2)n1`, the Potency is 18.7 µM (active).

For `CC(C)OC(=O)C(C)(C)Oc1ccc(C(=O)c2ccc(Cl)cc2)cc1`, the Potency entry is “inactive”.

Regarding `Cc1ccc(C(C)(O)c2nc3ccccc3s2)c(C)c1` (stereo not given), the Potency result was “inactive”.

In the case of `CC(C)(C)c1ccc(C(O)CCCN2CCC(C(O)(c3ccccc3)c3ccccc3)CC2)cc1` (stereo not given), the Potency entry was “inactive”.

As for `O=C(NOCC(O)CO)c1cc(Br)c(F)c(F)c1Nc1ccc(I)cc1F` (stereo not given), the Potency result was “inactive”.

Consider `COC(=O)[C@@H]1[C@H]2C[C@H]3c4[nH]c5ccccc5c4CCN3C[C@@H]2CC[C@@H]1O`, for which the Potency entry was “inactive”.

As to `CN1C[C@H]2c3ccccc3Oc3ccc(Cl)cc3[C@@H]2C1`, the Potency result is “inactive”.

Take `O=C(O)C(O)Cc1ccc(O)c(O)c1` (stereo not given): the Potency result is “inactive”.

With `CC(C)(C)C(=O)Oc1ccc2c(c1)nc(NC(=O)c1cccc([N+](=O)[O-])c1)n2CCCO`, the Potency result is “inactive”.

Consider `O=C1NC(=O)C(=Cc2ccc3c(c2)OC(F)(F)O3)S1`, for which the Potency entry was “inactive”.

As for `COc1cc2ncnc(-n3nc(-c4ccccn4)nc3N)c2cc1OC`, the Potency result was “inactive”.

As to `CC1(C)CCC[C@@]2(C)[C@@H]1CC[C@@]1(C)OC(=O)C[C@H]21`, the Potency entry was “inactive”.

Regarding `O=C1C[C@@H](c2ccc(O)cc2)Oc2cc(O)cc(O)c21`, the Potency result was “inactive”.

In the case of `COc1ccc2cc(-c3nc(-c4ccc(S(C)=O)cc4)[nH]c3-c3ccncc3)ccc2c1` (stereo not given), the Potency result is “inactive”.

With `COC1CCC(N(C(=O)C2CCC(C)CC2)c2cc(C3=CCCCC3)sc2C(=O)O)CC1` (stereo not given), the Potency result is “inactive”.

As to `C[N+]1(C)[C@@H]2CC(OC(=O)[C@H](CO)c3ccccc3)C[C@H]1[C@H]1O[C@@H]12` (stereo not given in full), the Potency result was “inactive”.

In the case of `CC(C)C[C@H](CC(=O)O)C(=O)N[C@@H](Cc1c[nH]c2ccccc12)C(=O)N[C@@H](C)c1ccccc1`, the Potency entry is “inactive”.

For the compound `COCCCCC(=NOCCN)c1ccc(C(F)(F)F)cc1`, the Potency is 20.9 µM (active).

For the compound `CCOc1ccc(Nc2nc(-c3c(C)nc4ccccn34)cs2)cc1`, the Potency entry was “inactive”.

Turning to `COc1cccc([C@@H](C)NCCCc2ccccc2Cl)c1`, the Potency result is “inactive”.

`Cc1c[nH]c(C=C2C(=O)Nc3ccccc32)c1CCC(=O)O`: the Potency result is “inactive”.

With `COc1cccc(-c2cc(=O)c3ccccc3o2)c1N`, the Potency result was “inactive”.

As for `OC[C@H]1O[C@@H](n2cnc3c2NC=NC[C@@H]3O)C[C@H]1O`, the Potency entry was “inactive”.

On to `CC(C)NCC(O)COc1cccc2[nH]ccc12` (stereo not given), for which the Potency entry is “inactive”.

Take `c1cc(-c2sc(-c3ccncc3)c(-c3ccncc3)c2-c2ccncc2)ccn1`: the Potency result was “inactive”.

Consider `OC[C@H]1O[C@@H](Oc2cc(O)cc(C=Cc3ccc(O)cc3)c2)[C@H](O)[C@@H](O)[C@H]1O`, for which the Potency entry was “inactive”.

For `Cn1cc(C=C2C(=O)Nc3cccnc32)c2ccccc21`, the Potency result is “inactive”.

For `COc1ncc(-c2ccc3nccc(-c4ccnnc4)c3c2)cc1NS(=O)(=O)c1ccc(F)cc1F`, the Potency is 0.0118 µM (active).

Take `COc1cc(Nc2ncc(F)c(Nc3ccc4c(n3)NC(=O)C(C)(C)O4)n2)cc(OC)c1OC`: the Potency was 2.35 µM (active).

On to `Oc1ccc(C2=Cc3ccc(O)cc3OC2)cc1`, for which the Potency was 5.9 µM (active).

With `Cc1ccc(C(=O)Nc2cccc(C(F)(F)F)c2)cc1Nc1nc(-c2cccnc2)nc2c1cnn2C`, the Potency was 18.7 µM (active).

For `O=C1NC(=O)C(=Cc2ccc(-c3ccc(F)cc3)o2)S1`, the Potency result is “inactive”.
